Experimental data published in PubChem BioAssay AID602399 (Sanford-Burnham Center for Chemical Genomics, 2012).
About 2,800 (0.78%) of roughly 360,000 compounds were called active. This is one part of a sample in which actives are shown more often than they occur. Unmarked numbers belong to inactive results. Rule as the data show it: active = inhibition above about 26%; inactive = the rest.

What follows are molecules tested on Nicotinate-nucleotide adenylyltransferase NadD (Staphylococcus aureus N315) (assay: S. aureus NadD enzyme activity blockers – biochemical, colorimetric, uHTS, primary screen (AID 602399)). Conditions: purified NadD enzyme, colorimetric absorbance read-out; at 20 µM; hits give high values.
In the case of `CCC(C)Cn1c(O)cc2nn(-c3nc4ccccc4s3)c(=O)c-2c1C` (stereo not given), the inhibition is reported as 81.3% (active). In the case of `O=[N+]([O-])c1ccc(Oc2ccc(F)cc2Br)c2ccncc12`, the inhibition is reported as 4.81%. In the case of `O=C(COC(=O)/C=C/c1cccc(Cl)c1)NCCc1ccccc1`, the inhibition is reported as -11.9%. With `CN(CC(=O)N1CCN(c2ccccc2)CC1)S(=O)(=O)c1cccs1` the inhibition was -2.17%. With `CCNC(=O)Nc1ccc(S(=O)(=O)Nc2cnc(C)nc2C)cc1` the inhibition was 4.03%. In the case of `Cc1ccc(N2C(=O)C3N=NN(CC(=O)N4N=C(c5cccc6ccccc56)CC4c4ccccc4)C3C2=O)cc1` (stereo not given), the inhibition is reported as 45.4% (active). With `Cc1cc(C)cc(N(CC(=O)Nc2c(C)n(C)n(-c3ccccc3)c2=O)S(C)(=O)=O)c1` the inhibition was 0.515%. For `Cc1ccc2cccc(O)c2[n+]1[O-]`, the inhibition was -2.68%. For `CC(C)c1nnc(NC(=O)CCC(=O)N2CCN(c3cccc(Cl)c3)CC2)s1`, the inhibition was 1.72%. `CCCCCCc1cc2cc(-c3nnc(-c4ccccc4)o3)c(=O)oc2cc1O` was tested, and the inhibition was 87.5% (active). Molecule `O=c1c([N+](=O)[O-])cccn1Cc1ccc(F)cc1Cl` has an inhibition of -2.47%. `O=C(Nc1ccc(C(=O)O)cc1)/C(=C\c1ccccc1)NC(=O)c1ccc(Br)cc1` was tested, and the inhibition was -2.9%. With `Cc1ccc(Cn2c(=N)c(S(=O)(=O)c3ccc(C)cc3)cc3c(=O)n4ccccc4nc32)cc1` the inhibition was 35.5% (active). In the case of `Cc1ccc(N2C(=O)S/C(=C/c3cn(C)c4ccccc34)C2=O)cc1`, the inhibition is reported as 2.76%. `CC1CN(S(=O)(=O)c2ccc(C(=O)NN3CCN(C)CC3)cc2)CC(C)O1` (stereo not given) showed an inhibition of -3.52%. `Cc1cc(C(=O)NNS(=O)(=O)c2ccccc2C(F)(F)F)nn1C(C)(C)C` gave an inhibition of -0.0808%. `O=Nc1c(O)cc(O)c2ccccc12` was tested, and the inhibition was -0.774%. With `COc1ccc(NS(=O)(=O)c2cc(NC(=O)COc3ccccc3F)ccc2OC)cc1` the inhibition was -11.4%. With `Cc1ccc2nsnc2c1S(=O)(=O)N1CCCC1C(=O)O` (stereo not given) the inhibition was -6.81%. In the case of `Cc1cc(C)c2c(c1)cc(C)c1nnc(SCC(=O)Nc3cc(C)on3)n12`, the inhibition is reported as 0.406%. Molecule `Clc1cccc(-c2nc3nc4ccccc4nc3n2Cc2ccco2)c1` has an inhibition of -0.737%. With `O=C(CCc1ccccc1)Nc1ccc(NC(=O)C2CCCCC2)nc1` the inhibition was -0.446%. `COc1ccc(CCNC(=O)/C(C#N)=C2\N=C(NC(=O)c3cccs3)c3ccccc32)cc1` showed an inhibition of 2.29%. For `COc1ccc(/C=C/C(=O)c2c(O)cc(OC)cc2OC)cc1`, the inhibition was -0.858%. `O=C(O)CCC(=O)NCc1ccc(C(=O)O)cc1` gave an inhibition of -1.86%.
